This is a sample that favours compounds with a hit; in the whole collection about 3.1% have one here.
HIF activator = HIF pathway transcriptional activation | U2OS HRE-luciferase reporter, luminescence; normalized: DMSO 0%, desferrioxamine 100% | activation, % at 7.5 µM (by protocol) | hit rate 0.32% among 300,000;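 active means mean activation of at least 10% of the iron chelator positive control signal, with at least half of replicates also reaching 10%; inconclusive means mean and replicate majority disagree about reaching 10%; inactive means mean and most replicates under 10%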
HSF1 inh = HSF1 inhibition; NIH3T3-HGL HSE-luciferase, MG132-induced, luminescence 8 h; hits give low values; activity change, negative = inhibition, % at 7.5 µM (by protocol); hit rate 0.77% among 300,000;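 active means more than half of replicate wells show activity change below -50%, luminescence cut by over half; inconclusive means some wells, but at most half, below -50%; inactive means no replicate well below -50%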;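 further: luciferase reports HSF-1 transcriptional activity via heat shock element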
HSP90 inh = blocks HSP90-mediated luciferase refolding in reticulocyte lysate. inhibition, % at 5.6 µM. Rabbit reticulocyte lysate, luciferase refolding luminescence, 3 h. hit rate 0.91% among 290,000;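 active means inhibition above the screen-wide mean plus 3 SD, computed separately per campaign, cut at about 16% in these data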;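 further: inhibitors lower the luminescence because luciferase stays unfolded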
ARNT-TACC3 inh = disruptors of human ARNT/TACC3 interaction | Q9Y6A5 | AlphaScreen His-ARNT PAS-B/GST-TACC3 binding, luminescence; TACC3 fragment carries E629A point mutation | inhibition, % at 9.99 µM | hit rate 0.66% among 390,000 | AID 623870;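 active means mean inhibition of replicates at least 50% and at least half of replicates each reaching 50%; inconclusive means half or more replicates reach 50% but mean below 50%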
HSF1 activator = increases HSF-1 driven luciferase reporter signal. hit rate 1.7% among 300,000. activation, % at 9 µM. NIH3T3-HGL HSF-1 luciferase reporter, MG132, 8 h; 100% = twice DMSO control signal. AID 504408;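 active means mean replicate activation of at least 50% with a set share of replicates each reaching 50%; inconclusive means only one of those two conditions met; inactive means mean below 50% and too few replicates reaching it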
Large screens that a line does not name were inactive.

O=C(N/N=C/c1cn(-c2cccs2)nc1-c1ccccc1)c1ccc(O)cc1	HSF1 activator 57
Cc1ccc(C(C#N)c2ccc(Cl)nn2)cc1 (stereo not drawn)	none
Cc1ccc(-c2nnn(CC(=O)N3CCCc4ccccc43)n2)cc1	HSF1 activator 57.3
C/C(=N\NC(=O)c1ccccc1)c1cc2cc([N+](=O)[O-])ccc2oc1=O	ARNT-TACC3 inh 77 (no result: HIF activator, HSF1 inh, HSF1 activator)
CCOC(=O)c1c(S(=O)(=O)NCc2cccs2)c(C)n(C)c1C	none
Cc1ccc(-n2nc3c(=O)n(CCCC(=O)N4CCC(C(N)=O)CC4)nc(C)c3c2C)cc1	HSF1 inh -52
COc1ccc(-c2cc(CCCC(=O)NCCc3ccc(OC)cc3OC)no2)cc1	HSF1 activator 62
O=[N+]([O-])c1ccc(O)c(/C=N/Nc2nc3ccccc3[nH]2)c1	ARNT-TACC3 inh 83, HSF1 activator inconclusive
O=C(N/N=C/c1ccccc1F)c1cccc(NC(=O)c2ccccc2Cl)c1	none
Cc1ccc(CNC(=O)c2ccc([N+](=O)[O-])o2)cc1	HSF1 activator 61
O=C(NC1CCCCC1)C(c1ccncc1)N(Cc1ccccc1)C(=O)c1ccc(-c2ccccc2)[nH]1 (stereo not drawn)	HSF1 activator 55
O=C(C1CCCN(S(=O)(=O)c2ccc(Cl)cc2)C1)N(Cc1cccs1)C1CC1 (stereo not drawn)	HSF1 inh -65.3
C[C@@H]1CCCCO[C@H](CN(C)Cc2ccc3c(c2)OCO3)[C@H](C)CN([C@@H](C)CO)C(=O)c2cc(NS(=O)(=O)c3ccccc3)ccc2O1	none (no result: HIF activator, HSF1 inh, HSP90 inh, HSF1 activator)
COc1ccc(Cl)cc1NC(=O)CSc1nc2ccsc2c(=O)n1CC1CCC(C(=O)O)CC1 (stereo not drawn)	HSF1 inh -60
ClC(Cl)c1nnc(-c2ccccc2)c(-c2c[nH]c3ccccc23)n1	HSF1 activator 57
COC(=O)CCC(=O)Nc1nccs1	none
C/C(=N\Nc1ccc([N+](=O)[O-])cc1)c1ccco1	HSF1 activator 55
Cc1cccc2nc(COc3ccc(-c4ccccc4)cc3)cn12	HSF1 activator 65.1 (no result: ARNT-TACC3 inh)
CC(=O)N(C)C[C@H]1Oc2cc(-c3ccccc3F)ccc2S(=O)(=O)N([C@@H](C)CO)C[C@@H]1C	none (no result: HIF activator, HSF1 inh, HSP90 inh, HSF1 activator)
O=C(c1ccncc1)N1CC[C@@H]2[C@H](CO)Nc3ccc(Br)cc3[C@@H]21	none (no result: HIF activator, HSF1 inh, HSP90 inh, HSF1 activator)
CC(NC(=O)c1sc2ccccc2c1Cl)C1CCCO1 (stereo not drawn)	HSF1 activator 68.8
Cc1ccc(NC2=C/C(=N/S(=O)(=O)c3cccs3)c3ccccc3C2=O)cc1C	none
CC(=O)N1CCc2cc(S(=O)(=O)NC(Cc3ccccc3)C(=O)NC3CCCCCC3)ccc21 (stereo not drawn)	HSF1 activator 54
C[C@H](CO)N1C[C@H](C)[C@H](CN(C)CC2CC2)Oc2ccc(NC(=O)c3ccncc3)cc2CC1=O	none (no result: HIF activator, HSF1 inh, HSP90 inh, HSF1 activator)
CCN1CCc2c(sc(NC(=O)c3cc4ccccc4cc3OC)c2C(N)=O)C1	HSF1 inh -51
CO[C@@H]1CN(C)C(=O)c2ccc(NS(=O)(=O)CC(F)(F)F)cc2OC[C@@H](C)N(C)C[C@@H]1C	none (no result: HIF activator, HSF1 inh, HSP90 inh, HSF1 activator)
CC(C)=CC(=O)Nc1ccc(Cl)cc1	HSF1 activator 50.9
CCN(CCCNC(=O)CCNC(=O)Cn1ccc2ccccc2c1=O)c1ccccc1	HIF activator 32.5
COc1ccc(OCC(=O)Nc2ccc3c(c2)nc(CCN2CCCCC2)n3C)cc1	HSF1 activator 63.5
C=CCc1cccc(CNc2nc3ccccc3n2CCN2CCOCC2)c1O	HSF1 activator 118
O=C(Nc1nnc(CCc2ccccc2)s1)c1ccccc1	HSF1 activator 50.7
CC(=O)N1CCCc2cc(S(=O)(=O)NC(C(=O)NC3CCCCC3)C(C)C)ccc21 (stereo not drawn)	none
CCC(=O)Nc1ccc2c(c1)C(=O)N(C)C[C@H](OC)[C@@H](C)CN(C(=O)c1ccc(F)cc1)[C@H](C)CO2	none (no result: HIF activator, HSF1 inh, HSP90 inh, HSF1 activator)
N/C(Cc1ccc([N+](=O)[O-])cc1)=N\OC(=O)c1ccccc1F	HSF1 activator 66
O=C(/C=C/c1ccc([N+](=O)[O-])s1)N1CCCCC1	HSF1 activator 61
Cc1ccc(C(=O)N/C(=C\c2ccc(-c3ccccc3[N+](=O)[O-])o2)C(=O)NCCCN2CCOCC2)cc1	HSF1 activator 58 (no result: HIF activator)
O=C(O)c1cccc(NC(=S)NC(NC(=O)c2ccccc2[N+](=O)[O-])C(Cl)(Cl)Cl)c1 (stereo not drawn)	none
COC(=O)[C@@H]1[C@@H](CO)[C@@H]2Cn3c(ccc(-c4ccccc4OC)c3=O)[C@@H]2N1C(=O)c1cccnc1	none (no result: HIF activator, HSF1 inh, HSP90 inh, HSF1 activator)
Cc1cccc[n+]1CC(=O)c1ccc(NC(=O)c2ccccc2)cc1	none
CCCC(CCC(=O)Nc1nccs1)C(=O)O (stereo not drawn)	HSF1 activator 53
CCn1cc(C(=O)NCC(OC)OC)c(=O)c2cc(S(=O)(=O)N3CCC(C)CC3)ccc21	HIF activator 29.7
CNC(=O)C[C@H]1CC[C@@H]2[C@H](COc3ccc(NC(=O)Nc4cc(C)cc(C)c4)cc3C(=O)N2C)O1	none (no result: HIF activator, HSF1 inh, HSP90 inh, HSF1 activator)
COc1c(N2CCN(C(=S)NC3CC4CCC3C4)C(C)C2)c(F)cc2c(=O)c(C(=O)O)cn(C3CC3)c12 (stereo not drawn)	HSF1 inh -55
C[C@H](CO)N1C[C@H](C)[C@H](CN(C)C)Oc2ccc(NS(=O)(=O)c3ccc(Cl)cc3)cc2CC1=O	none (no result: HIF activator, HSF1 inh, HSP90 inh, HSF1 activator)
COc1ccc(C(=O)N/N=C(\C)c2ccccn2)cc1OC	ARNT-TACC3 inh 67
CN(C(=O)CN1C(=O)S/C(=C\c2ccc(Cl)cc2)C1=O)C1CCS(=O)(=O)C1 (stereo not drawn)	none
CNc1nc(SC(C)C(=O)Nc2ccc(Cl)c(Cl)c2)nc(N2CCOCC2)n1 (stereo not drawn)	HSF1 activator 68
C[C@H](CO)N1C[C@H](C)[C@H](CN(C)Cc2ccc(C(F)(F)F)cc2)Oc2ccc(NC(=O)NC3CCCCC3)cc2CC1=O	none (no result: HIF activator, HSF1 inh, HSP90 inh, HSF1 activator)
C[C@@H]1CN([C@H](C)CO)C(=O)c2cccc(NS(=O)(=O)c3ccc(F)cc3)c2O[C@H]1CN(C)S(=O)(=O)c1cn(C)cn1	none (no result: HIF activator, HSF1 inh, HSP90 inh, HSF1 activator)
COC(=O)Cc1[nH]n(-c2nc3ccccc3s2)c(=O)c1C(C)=Nc1ccc(C)cc1	none
O=C(Nc1ccc2c(c1)OCCO2)c1coc2ccccc2c1=O	HSF1 inh -52
CSc1nc(Cl)c(Cc2ccc(OC(C)C)cc2)c(N(C)C)n1	HSF1 activator 59
Cc1noc(C)c1NC(=O)NCC[C@@H]1CC[C@H](NC(=O)c2ccc(F)cc2)[C@H](CO)O1	none (no result: HIF activator, HSF1 inh, HSP90 inh, HSF1 activator)
CN1[C@H](C(=O)NCC2CC2)[C@@H](CO)[C@@H]2Cn3c(ccc(-c4ccc(F)cc4)c3=O)[C@@H]21	none (no result: HIF activator, HSF1 inh, HSP90 inh, HSF1 activator)
CCCn1c(N2CCN(CC(=O)NCc3cccs3)CC2)nc2ccccc21	HSF1 inh -72
CC(C)(C)NC(=O)C(c1ccc(F)cc1)N(Cc1ccco1)C(=O)c1csnn1 (stereo not drawn)	none
CO[C@H](CN(C)S(=O)(=O)c1ccccc1)[C@@H](C)CN(Cc1ccccc1Cl)[C@@H](C)CO	none (no result: HIF activator, HSF1 inh, HSP90 inh, HSF1 activator)
COc1ccc(CC(=O)NCc2ccc3c(c2)OCO3)cc1	none (no result: ARNT-TACC3 inh)
CCN(CC(=O)Nc1ccc(NC(C)=O)cc1)C(=O)c1ccc(N2CCC(C)CC2)c([N+](=O)[O-])c1	none (no result: HIF activator, HSF1 inh, HSP90 inh, HSF1 activator)
O=C(CN1CCOCC1)NCC[C@@H]1CC[C@@H](NC(=O)Nc2ccc(F)cc2)[C@@H](CO)O1	none (no result: HIF activator, HSF1 inh, HSP90 inh, HSF1 activator)
Cn1c(CSc2nc3ccccc3s2)n[nH]c1=S	none
O=C1CCC/C(=N\NC(=O)c2ccc(COc3ccccc3-c3ccccc3)cc2)C1	HSF1 activator 72
Oc1ccc(/C=N/Nc2nccnc2Cl)c(O)c1	none
CCOc1ncccc1C(=O)NCCc1c[nH]c2ccccc12	HSF1 activator 89.4

Compound activity deposited in PubChem by several laboratories.
